Hits are enriched below; roughly 28% of the tested compounds scored in any of these assays.
CYP2C9 inh = blockers of cytochrome P450 2C9 activity – biochemical, luminescence, ADME assay, primary screen; CYP2C9 Supersomes, luciferin-H conversion; 20% of 96,000 active; inhibition, % at 5 µM; P11712;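 active = blocking of liver enzyme CYP2C9 beyond about 50% at 5 µM, limit read from the data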
CD11b adhes enh = enhancers of CD11b/CD18 adhesion to fibrinogen, primary screen, K562 cells, luminescence; Integrin beta-2 (Homo sapiens) + Integrin alpha-M (Homo sapiens), P05107+P11215; ATPlite luminescence; activation, % at 10 µM; 0.07% of 93,000 active; AID 1499, 2009;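 active = 10 µM primary screen giving 50% or more activity, confirmed by 40% or more on retest at that dose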
CYP2C19 inh = blockers of cytochrome P450 2C19 activity – biochemical, luminescence, ADME assay, primary screen. CYP2C19 Supersomes, luciferin-H EGE luminescence, 30 min. inhibition, % at 5 µM. 21% of 96,000 active. AID 778, 2007;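 active = CYP2C19 inhibition above a set limit at 5 µM in the primary screen, cut at about 50% in these data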;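 also: plate controls were negative control wells for no effect and 2.5 mM tranylcypromine positive control for full effect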
Target sequence (P33261 whole entry, looked up): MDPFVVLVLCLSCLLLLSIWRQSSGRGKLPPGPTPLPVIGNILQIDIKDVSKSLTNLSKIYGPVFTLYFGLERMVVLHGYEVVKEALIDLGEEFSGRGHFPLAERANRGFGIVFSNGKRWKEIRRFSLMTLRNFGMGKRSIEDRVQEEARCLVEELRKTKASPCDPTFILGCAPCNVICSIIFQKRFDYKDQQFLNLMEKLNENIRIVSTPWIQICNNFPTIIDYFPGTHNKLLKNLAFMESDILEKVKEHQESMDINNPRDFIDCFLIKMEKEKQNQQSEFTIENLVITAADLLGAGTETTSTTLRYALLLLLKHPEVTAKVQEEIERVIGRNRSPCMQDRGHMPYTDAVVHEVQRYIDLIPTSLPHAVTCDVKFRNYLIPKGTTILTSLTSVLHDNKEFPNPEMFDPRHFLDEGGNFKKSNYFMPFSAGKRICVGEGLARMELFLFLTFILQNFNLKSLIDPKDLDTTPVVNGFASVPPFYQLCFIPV
CYP2C19 act = human CYP2C19 activators, primary screen, biochemical, luminescence; activation factor at 5 µM; recombinant CYP2C19, luciferin-H EGE luminescence; hits give high values; 0 = fully inhibited enzyme, 1 = untreated enzyme; 96,000 tested, under 10 active;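 active = activation factor of at least 2 at 5 µM in the primary screen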;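 also: 0 = wells with 2.5 mM tranylcypromine and 1 = vehicle-only wells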
CD11b adhes inh = inhibitors of CD11b/CD18 adhesion to fibrinogen, primary screen, K562 cells, luminescence | Integrin beta-2 (Homo sapiens) + Integrin alpha-M (Homo sapiens), P05107+P11215 | ATPlite luminescence; Mn2+ added to activate the integrin | inhibition, % at 10 µM | 0.54% of 93,000 active | AID 1497, 2009;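 active = primary inhibition of 50% or more at 10 µM, then 40% or more on retest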
CYP2C9 act = human CYP2C9 activators, primary screen, biochemical, luminescence; activation factor at 5 µM; recombinant CYP2C9, luciferin-H conversion; hits give high values; factor 1 = untreated enzyme, 0 = blocked; Cytochrome P450 2C9 (Homo sapiens), P11712; 1.4% of 96,000 active;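 active = activation factor of 2 or more for CYP2C9 at a 5 µM dose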;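 also: 0 = sulfaphenazole-blocked wells and 1 = vehicle-only wells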
* marks the source's active call; other numbers are inactive results; / = not tested or not shown.

SMILES | CYP2C9 inh | CD11b adhes enh | CYP2C19 inh | CYP2C19 act | CD11b adhes inh | CYP2C9 act
COc1ccc(CSc2nnc(SCc3ccc([N+](=O)[O-])cc3)s2)cc1 | 23 | -5 | 17 | 0.8 | -3 | 0.8
CSc1nnc(Cn2c(=O)sc3ccccc32)n1-c1cccc(Cl)c1 | 32 | -3 | 9 | 0.9 | 3 | 0.7
Cc1nnc(SCC(=O)NCc2ccco2)n1Cc1ccccc1 | -5 | -6 | -5 | 1.1 | 1 | 1.1
CCC(CC)C(=O)Nc1cc(C)cc(C)c1 | 25 | -2 | 18 | 0.8 | 0 | 0.7
CCOC(=O)c1nnn(-c2nonc2N)c1-c1cccc2ccccc12 | 84* | 3 | 98* | 0 | -13 | 0.2
O=S(=O)(c1cnccc1N1CCN(/N=C/c2ccc(Cl)cc2)CC1)N1CCCCC1 | 60* | -8 | 33 | 0.7 | 0 | 0.4
O=C(COC(=O)CCCc1c[nH]c2ccccc12)Nc1ccc2c(c1)OCO2 | 22 | -3 | 73* | 0.3 | 27 | 0.8
CCOCCN1CCN(c2c(C)c(C)nc3cc(-c4cc(OC)cc(OC)c4)nn23)CC1 | 54* | -4 | 87* | 0.1 | 9 | 0.5
COc1cc(C(=O)OCC(=O)Nc2cc(-c3cc(C)c(C)cc3C)nn2-c2ccccc2)cc(OC)c1OC | / | 6 | / | / | 5 | /
CCOc1ccc2[nH]c(=O)c(CN(CCO)C(=O)c3ccc(F)cc3)cc2c1 | 23 | 4 | 6 | 0.9 | -9 | 0.8
Fc1ccccc1Cc1nnc2n1N=C(c1ccc(Cl)cc1)CS2 | 56* | 17 | 33 | 0.7 | -39 | 0.4
N#Cc1c(/N=C/N2CCOCC2)sc2c1CCCCC2 | 2 | -2 | 24 | 0.8 | 8 | 1
Cc1cc(NC(=O)c2cnn3c(C(F)F)cc(-c4ccccc4)nc23)no1 | 13 | -3 | 2 | 1 | 0 | 0.9
COc1ccccc1Cc1nc(-c2ccc(Br)o2)no1 | 32 | 0 | 90* | 0.1 | -1 | 0.7
CC(=O)N1C(c2ccccc2)CC(=O)OC1c1ccc2c(c1)OCO2 (stereo not drawn) | 14 | -4 | 69* | 0.3 | 8 | 0.9
COc1ccc(S(=O)(=O)N2CCC(C(=O)N3CCc4ccccc4C3)CC2)cc1 | -177 | -2 | 47 | 0.5 | 5 | 2.8*
Cc1cccc(C(C)Nc2ccc([N+](=O)[O-])cn2)c1 (stereo not drawn) | 75* | / | 49 | 0.5 | / | 0.3
CCOC(=O)C(C(=O)OCC)C(C(=O)OCC)N1CCOCC1 (stereo not drawn) | 53* | -2 | -3 | 1 | 26 | 0.5
O=C(CCNc1cccc(Cl)c1)c1ccco1 | 36 | -2 | 85* | 0.2 | -5 | 0.6
CC(=O)Nc1cc(-c2ccccc2)ccc1O | 4 | -1 | 33 | 0.7 | 62 | 1
O=C(Nc1ccc(Br)cc1)c1cccn1-c1ncc(C(F)(F)F)cc1Cl | 32 | / | 25 | 0.8 | / | 0.7
O=C1CN(CC(=O)N2CCCCC2)c2ccccc2O1 | 8 | -1 | 3 | 1 | 14 | 0.9
Cc1onc(-c2ccccc2)c1C(=O)Nc1nnc(COc2ccc(Cl)cc2)s1 | 98* | -2 | 54* | 0.5 | 79 | 0
CCC(c1nnnn1C1CCCC1)N(Cc1cccs1)Cc1cc2cc(C)ccc2[nH]c1=O (stereo not drawn) | -98 | -3 | 37 | 0.6 | 18 | 2*
CCCCc1n[nH]c2c1/C(=N/O)CC(c1ccccc1)C2 (stereo not drawn) | 18 | / | 40 | 0.6 | / | 0.8
SMILES | CYP2C9 inh | CD11b adhes enh | CYP2C19 inh | CYP2C19 act | CD11b adhes inh | CYP2C9 act
CCOc1ccccc1NC(=O)CN1CCC(NC(=O)c2ccccc2)CC1 | -91 | / | 95* | 0 | / | 1.9
COc1ccc(N2CCN(c3oc(-c4ccc(OC)c(OC)c4)nc3C#N)CC2)cc1 | 34 | 9 | 48 | 0.5 | 1 | 0.7
O=C(NNC(=O)c1ccccc1-n1cccc1)c1ccc(Cl)cc1 | -78 | / | -1 | 1 | / | 1.8
Cc1ccc2c(c1)OC(=O)CC2c1ccccc1 (stereo not drawn) | 47 | 1 | 68* | 0.3 | 14 | 0.5
NC(=O)C[C@@H]1N[C@]2(C(=O)Nc3ccccc32)[C@@H]2C(=O)N(c3cc(C(F)(F)F)ccc3Cl)C(=O)[C@H]12 | 25 | -5 | 24 | 0.8 | -6 | 0.7
CC(C)(C)NC(=O)c1ccccc1-c1nc(-c2ccccc2Cl)no1 | 100* | 7 | 85* | 0.2 | 27 | 0

High-throughput results as filed in PubChem BioAssay.
